# Assay results reported in PubChem BioAssay AID743482 (Broad Institute, 2014).
# Activity calls are given as the source filed them.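 Rule for the calls: active = falling viability signal whose fitted half-maximal concentration is at most twice the highest tested dose; inconclusive = flat fit with a moderate drop, or a poor curve fit; inactive = the rest.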
# Experiment: cytotoxicity in HepG2 cells, dose response, cytotoxicity control, cell-based, CellTiter-Glo luminescence, dry powder (AID 743482)
# Conditions: HepG2 viability, ATP luminescence, 72 h; series mostly up to 26 µM; activity change, negative = cytotoxicity: at the top concentration
row,Structure (SMILES),"activity change, negative = cytotoxicity"
1,C[C@@H]1CCCCO[C@@H](CN(C)C(=O)Nc2cccc3ccccc23)[C@H](C)CN([C@H](C)CO)C(=O)c2cc(NC(=O)C3CCCCC3)ccc2O1,2.79% (inactive)
2,C[C@H](CO)N1C[C@H](C)[C@H](CN(C)C(=O)Nc2ccc3ccccc3c2)OCCCC[C@H](C)Oc2ccc(NC(=O)C3CCCCC3)cc2C1=O,29.9% (inactive)
3,C[C@@H]1CN([C@H](C)CO)C(=O)c2cc(NC(=O)C3CCCCC3)ccc2O[C@@H](C)CCCCO[C@@H]1CN(C)C(=O)Nc1cccc2ccccc12,-11.1% (inactive)
4,C[C@H]1CCCCO[C@@H](CN(C)C(=O)Nc2ccc3c(c2)OCO3)[C@@H](C)CN([C@@H](C)CO)C(=O)c2cc(NC(=O)NC3CCCCC3)ccc2O1,6.93% (inactive)
5,C[C@H](CO)N1C[C@H](C)[C@H](CN(C)C(=O)Nc2ccccc2F)OCCCC[C@H](C)Oc2ccc(NC(=O)C3CCCCC3)cc2C1=O,5.81% (inactive)
6,C[C@H]1CCCCO[C@@H](CN(C)C(=O)Nc2cccc3ccccc23)[C@@H](C)CN([C@@H](C)CO)C(=O)c2cc(NC(=O)C3CCCCC3)ccc2O1,11.6% (inactive)
7,C[C@H](CO)N1C[C@H](C)[C@H](CN(C)C(=O)Nc2ccc(C(F)(F)F)cc2)OCCCC[C@H](C)Oc2ccc(NC(=O)CCC(F)(F)F)cc2C1=O,27.6% (inactive)
8,C[C@H](CO)N1C[C@H](C)[C@H](CN(C)C(=O)Nc2ccc(C(F)(F)F)cc2)OCCCC[C@H](C)Oc2ccc(NC(=O)NC3CCCCC3)cc2C1=O,-0.944% (inactive)
9,COc1ccc(NC(=O)N(C)C[C@@H]2OCCCC[C@H](C)Oc3ccc(NC(=O)NC4CCCCC4)cc3C(=O)N([C@H](C)CO)C[C@@H]2C)cc1,37.9% (inactive)
10,C[C@H](CO)N1C[C@H](C)[C@H](CN(C)C(=O)Nc2ccc(F)cc2)OCCCC[C@H](C)Oc2ccc(NC(=O)Nc3ccccc3)cc2C1=O,25.8% (inactive)
11,C[C@H](CO)N1C[C@H](C)[C@H](CN(C)C(=O)Nc2ccc(F)cc2)OCCCC[C@H](C)Oc2ccc(NC(=O)C3CCCCC3)cc2C1=O,51.3% (inactive)
12,C[C@H](CO)N1C[C@H](C)[C@H](CN(C)C(=O)Nc2ccc(F)cc2)OCCCC[C@H](C)Oc2ccc(NC(=O)NC3CCCCC3)cc2C1=O,39% (inactive)
13,C[C@@H]1CCCCO[C@H](CN(C)C(=O)Nc2cccc3ccccc23)[C@H](C)CN([C@H](C)CO)C(=O)c2cc(NC(=O)C3CCCCC3)ccc2O1,26.6% (inactive)
14,CC(=O)Nc1ccc2c(c1)C(=O)N([C@H](C)CO)C[C@H](C)[C@H](CN(C)C(=O)Nc1ccc(F)cc1)OCCCC[C@H](C)O2,1.82% (inactive)
15,C[C@H](CO)N1C[C@H](C)[C@H](CN(C)C(=O)Nc2cccc3ccccc23)OCCCC[C@H](C)Oc2ccc(NC(=O)C3CCCCC3)cc2C1=O,27% (inactive)
16,C[C@@H]1CN([C@@H](C)CO)C(=O)c2cc(NC(=O)C3CCCCC3)ccc2O[C@@H](C)CCCCO[C@@H]1CN(C)C(=O)Nc1cccc2ccccc12,-1.51% (inactive)
17,C[C@H](CO)N1C[C@H](C)[C@H](CN(C)C(=O)Nc2ccc(F)cc2)OCCCC[C@H](C)Oc2ccc(NC(=O)C3CC3)cc2C1=O,15.6% (inactive)
18,C[C@@H]1CCCCO[C@H](CN(C)C(=O)Nc2cccc3ccccc23)[C@H](C)CN([C@@H](C)CO)C(=O)c2cc(NC(=O)C3CCCCC3)ccc2O1,10.5% (inactive)
19,C[C@H](CO)N1C[C@H](C)[C@H](CN(C)C(=O)Nc2cccc3ccccc23)OCCCC[C@H](C)Oc2ccc(NC(=O)NC3CCCCC3)cc2C1=O,2.98% (inactive)
20,C[C@H](CO)N1C[C@H](C)[C@@H](CN(C)C(=O)Nc2cccc3ccccc23)OCCCC[C@H](C)Oc2ccc(NC(=O)C3CCCCC3)cc2C1=O,16.4% (inactive)
21,C[C@H](CO)N1C[C@H](C)[C@H](CN(C)C(=O)Nc2cccc3ccccc23)OCCCC[C@H](C)Oc2ccc(NC(=O)CCC(F)(F)F)cc2C1=O,20.8% (inactive)
22,COc1ccc(S(=O)(=O)N(C)C[C@@H]2OCCCC[C@H](C)Oc3ccc(NS(=O)(=O)c4ccc(F)cc4)cc3C(=O)N([C@@H](C)CO)C[C@@H]2C)cc1,3.65% (inactive)
23,C[C@H](CO)N1C[C@H](C)[C@H](CN(C)C(=O)Nc2ccccc2)OCCCC[C@H](C)Oc2ccc(NC(=O)NC3CCCCC3)cc2C1=O,18.5% (inactive)
24,C[C@@H]1CCCCO[C@@H](CN(C)C(=O)Nc2cccc3ccccc23)[C@@H](C)CN([C@H](C)CO)C(=O)c2cc(NC(=O)C3CCCCC3)ccc2O1,16.7% (inactive)
25,COc1ccc(NC(=O)N(C)C[C@@H]2OCCCC[C@H](C)Oc3ccc(NC(=O)C4CCCCC4)cc3C(=O)N([C@H](C)CO)C[C@@H]2C)cc1,1.76% (inactive)
26,C[C@H](CO)N1C[C@H](C)[C@H](CN(C)C(=O)Nc2ccc(F)cc2)OCCCC[C@H](C)Oc2ccc(NC(=O)C3CCOCC3)cc2C1=O,13% (inactive)
